The values below come from PubChem BioAssay.

Molecules are shown by their SMILES. Unmarked numbers belong to inactive results. No rule for the calls is given here.

This assay relates to Aerobactin synthetase IucA (Klebsiella pneumoniae hvKP1). Kind of assay: Biochemical IucA enzyme inhibition primary screen of the Spectrum library (AID 1346200).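 Also: 100% = wells without compound and 0% = wells lacking enzyme.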 The note with it: malachite green pyrophosphate, A620, at 8 µM, hits give low values.
As to `CS(=O)(=O)CCCCN=C=S`, the activity remaining was 101%.

For `CC1CCCC(C)N1NC(=O)c1ccc(Cl)c(S(N)(=O)=O)c1` (stereo not given), the activity remaining is 121%.

Take `CC(C)=CCc1c(O)cc2oc(C)cc(=O)c2c1O`: the activity remaining was 118%.

Regarding `NCCSSCCN`, the activity remaining is 116%.

For `NNc1nncc2ccccc12`, the activity remaining was 102%.

On to `C/C=C(/C)C(=O)O[C@@H]1[C@H](OC(C)=O)[C@@]2(CO)C(CC1(C)C)C1=CCC3[C@@]4(C)CC[C@H](O[C@@H]5O[C@H](C(=O)O)[C@@H](O[C@@H]6O[C@H](CO)[C@@H](O)[C@H](O)[C@H]6O)[C@H](O)[C@H]5O[C@@H]5O[C@H](CO)[C@@H](O)[C@H](O)[C@H]5O)[C@](C)(CO)C4CC[C@@]3(C)[C@]1(C)C[C@H]2O` (stereo not given in full), for which the activity remaining was 119%.

`CCCCCC(O)C1C(=O)OC(C)C(O)/C=C/C=C/C=C/C=C/C=C(\C)C(O)CC(O)CC(O)CC(O)CC(O)CC(O)CC1O` (stereo not given): the activity remaining was 118%.

For `C=C1C2CC[C@@]3(C)[C@H](c4ccoc4)OC(=O)C[C@]13O[C@H]1C[C@H](OC(C)=O)C(C)(C)[C@H](CC(=O)OC)[C@@]21C`, the activity remaining is 98.7%.

As to `NCC(O)CC(=O)O` (stereo not given), the activity remaining is 98.6%.

Take `O=C(O)c1cc(=O)c2ccc(Cl)cc2[nH]1`: the activity remaining is 94.8%.

In the case of `COC(=O)Nc1nc2ccc(S(=O)c3ccccc3)cc2[nH]1` (stereo not given), the activity remaining was 110%.

Regarding `C#CCCCCCCCCCCCC(O)CC(O)CO` (stereo not given), the activity remaining is 98.4%.

On to `O=C1c2cccc(O)c2C(=O)c2c(O)cccc21`, for which the activity remaining is 93.6%.

As to `C1N2CN3CN1CN(C2)C3`, the activity remaining is 104%.

Turning to `Oc1c(I)cc(Cl)c2cccnc12`, the activity remaining was 126%.

In the case of `CC[C@H]1OC(=O)[C@H](C)[C@@H](O[C@H]2C[C@@](C)(OC)[C@@H](O)[C@H](C)O2)[C@H](C)[C@@H](O[C@@H]2O[C@H](C)C[C@H](N(C)C)[C@H]2O)[C@](C)(OC)C[C@@H](C)C(=O)[C@H](C)[C@@H](O)[C@]1(C)O`, the activity remaining is 119%.

For the molecule `CCCCCCNC(=O)n1cc(F)c(=O)[nH]c1=O`, the activity remaining is 112%.

Turning to `Cc1c(N(C)CS(=O)(=O)O)c(=O)n(-c2ccccc2)n1C`, the activity remaining was 97.1%.

For the molecule `CC(NCCC(c1ccccc1)c1ccccc1)c1ccccc1` (stereo not given), the activity remaining was 104%.

With `CC(=O)OCC(=O)[C@@]12OC3(CCCC3)O[C@@H]1CC1C3CCC4=CC(=O)C=C[C@]4(C)[C@@]3(F)[C@@H](O)C[C@@]12C` (stereo not given in full), the activity remaining was 90.4%.

As for `COC(=O)[C@@]1(C)CCC[C@]2(C)c3ccc(O)c(C(C)C)c3CCC12` (stereo not given in full), the activity remaining was 121%.

On to `COc1ccc(-c2cc(=O)c3c(O)cc(O)c(-c4cc(-c5cc(=O)c6c(O)cc(O)cc6o5)ccc4OC)c3o2)cc1`, for which the activity remaining was 117%.

For `OCc1c[nH]c2ccccc12`, the activity remaining was 118%.

For the molecule `C[C@](N)(Cc1ccc(O)c(O)c1)C(=O)O`, the activity remaining was 121%.

Take `O=C(O)c1cccnc1C(=O)O`: the activity remaining was 89.1%.

With `O=C(O[C@@H]1Cc2c(O)cc(O)cc2O[C@@H]1c1cc(O)c(=O)c2c(O)c(O)cc([C@H]3Oc4cc(O)cc(O)c4C[C@H]3OC(=O)c3cc(O)c(O)c(O)c3)c2c1)c1cc(O)c(O)c(O)c1`, the activity remaining was 108%.

For `CC1(C)CCC[C@@]2(C)C1[C@@H](O)C[C@]1(C)C2CC[C@@H]2[C@@]3(C)CC[C@H](C(C)(C)O)[C@@H]3CC[C@@]21C` (stereo not given in full), the activity remaining was 99.1%.

For the molecule `NCCCC[C@H](N[C@@H](CCc1ccccc1)C(=O)O)C(=O)N1CCC[C@H]1C(=O)O`, the activity remaining is 114%.

As for `CC1=C(/C=C/C(C)=C/C=C/C(C)=C\C(=O)O)C(C)(C)CCC1`, the activity remaining was 116%.

`O=C1OC(=O)C2C3CCC(O3)C12` (stereo not given): the activity remaining was 117%.

For the molecule `OC[C@H]1O[C@@H](Oc2ccc(O)cc2)[C@H](O)[C@@H](O)[C@@H]1O`, the activity remaining is 115%.

Consider `CC[C@@H]1OC(=O)C[C@@H](O)[C@H](C)[C@@H](O[C@@H]2O[C@H](C)[C@@H](O)[C@H](N(C)C)[C@H]2O)[C@@H](CCN2C[C@H](C)C[C@H](C)C2)C[C@@H](C)C(=O)/C=C/C(C)=C\[C@@H]1CO[C@@H]1O[C@H](C)[C@@H](O)[C@@H](OC)[C@H]1OC`, for which the activity remaining is 112%.

With `CN1C(C(=O)Nc2ccccn2)=C(O)c2ccccc2S1(=O)=O`, the activity remaining is 115%.

For `CC(=O)Nc1ccccc1`, the activity remaining was 103%.

On to `COc1c2ccoc2cc2oc(=O)ccc12`, for which the activity remaining was 102%.

Consider `CCOC(=O)C(C)(C)Oc1ccc(Cl)cc1`, for which the activity remaining is 110%.

For `CC(=O)CC(=O)CCC(=O)O`, the activity remaining was 102%.

For `CC(=O)Oc1c2c(c3c(c1CC=C(C)C)O[C@]14C(=C[C@@H]5CC1C(C)(C)OC4(C/C=C(\C)C(=O)O)C5=O)C3=O)OC(C)(CCC=C(C)C)C=C2` (stereo not given in full), the activity remaining was 112%.

Turning to `CC(C)=CC1C(C(=O)O)C1(C)C` (stereo not given), the activity remaining was 121%.

Take `COc1cc(S(C)=O)ccc1-c1nc2ncccc2[nH]1` (stereo not given): the activity remaining is 108%.
